Sampled rows, rich in hits. Any-hit rate of the full collection: about 3.3%.
VACV mCherry inh = vaccinia inhibition (mCherry reporter); Vaccinia virus mCherry reporter infection, fluorescence; Potency, µM (top dose mostly 36.5 µM), inactives show at the highest dose activity change, negative = inhibition, usual class: inhibitors; 310,000 compounds, 0.63% hits; AID 720579; calls by dose curve; tested in A549 cells; note: nearly all actives have a fitted effect of over 35% in size
HCV inhibitor = blocks hepatitis C virus. Huh7.5.1 HCVcc-Cre infection, luciferase reporter, 44 h. Potency, µM (doses to about 41.8 µM), inactives show at the top dose activity change, negative = inhibition, usual class: inhibitors. 340,000 compounds, 3.4% hits; active = well fitted inhibition curve with a large enough effect; inconclusive = small, poorly fitted or top-dose-only effect, or another doubt; inactive = no such curve, though single readings can be large or run the other way
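Antiviral activity was scored by luciferase reporter output from cells infected with HCVcc-Cre (~0.5 moi) in presence of compound, 44 h infection period, cells seeded 1,000/well 4 h prior.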
VACV Venus inh = vaccinia inhibition (Venus reporter). Vaccinia virus Venus reporter expression, fluorescence. Potency, µM (highest dose often 36.5 µM), inactives show at the top dose activity change, negative = inhibition, most hits filed as inhibitors. 330,000 compounds, 0.46% hits. AID 720580; calls by dose curve; tested in A549 cells; note: nearly all actives have a fitted effect of over 30% in size
* = called active by the depositor; i = inactive; ? = inconclusive; nt = not tested or not shown; [ ] = remark or other dose. % is set by controls: 0 for no effect and ±100 for the full control effect; potency is the fitted concentration of half-maximal effect.

SMILES	VACV mCherry inh	HCV inhibitor	VACV Venus inh
N[C@H](CS)C(=O)O	-14.2%	nt	-5.4%
CCCCN(C)CCNC(=O)c1cn(C)c(=O)c2c1c1ccccc1n2C	i	-13.3%	-4.3%
CCc1ccc(-c2cn(-c3nc(C)cc(C)n3)c(=N)o2)cc1	nt	22.4µM*	nt
O=C(Nc1ccc(S(=O)(=O)N2CCOCC2)cc1)c1ccc([N+](=O)[O-])s1	?	8.91µM*	1.4%
O=C(Nc1ccc(S(=O)(=O)N2CCOCC2)cc1)c1ccc([N+](=O)[O-])o1	?	-22.3%	17.8µM*
COc1ccc(N2CCN(C(=O)Cn3c(-c4cccs4)cc4ccccc43)CC2)cc1	-5.7%	nt	-0.7%
O=C(Nc1ccc(Oc2ccc(Br)cc2)cc1)C1=CC=CN2CCS(=O)(=O)N=C12	nt	18.0%	nt
COCCNC(=S)N/N=C/c1c2ccccc2cc2ccccc12	?	?	-19.1%
CC(C)(Oc1ccc(Cl)cc1)C(=O)OCC(=O)NCCc1ccccc1	i	6.0%	-11.3%
CC(=O)N1CCc2cc(S(=O)(=O)NCCCN3CCC(C)CC3)ccc21	-0.6%	-2.3%	-15.8%
CNc1nc2c(c(=O)n(C)c(=O)n2C)n1CCCc1ccccc1	-9.5%	11.2µM*	-23.5%
C[C@H]1CN([C@@H](C)CO)C(=O)CCCn2cc(nn2)CO[C@@H]1CN(C)C(=O)Nc1ccc(F)cc1	-6.1%	nt	-17.1%
CCOc1ccc(N(C)C(=O)C2CCN(S(=O)(=O)c3c(C)noc3/C=C/c3ccc(C)cc3)CC2)cc1	-11.7%[7.34 µM]	nt	-4.6%[7.34 µM]
O=C(CSc1ncnc2nc[nH]c12)c1ccccc1	i	25.6%	-10.3%
O=[N+]([O-])c1ccc(N/N=C/c2ccc[nH]2)cc1	5.01µM*	1µM*	?
CCOC(=O)c1cccc(NC(=O)Cn2ncc3c4ccccc4n(Cc4ccccc4)c3c2=O)c1	-12.9%	nt	-9.6%
COc1ccc(N/N=C(\C=N\O)C(=O)c2ccc(OC)cc2)cc1	-23.2%	-15.9%	?
CN1CCN(c2ccc(NC(=O)c3ccc(-c4ccccc4F)o3)cc2)CC1	-24.4%	10µM*	-28.5%
CCOC(=O)c1sc(NC(=O)CSc2ncccn2)nc1C	-24.9%	15.8µM*	-20.1%
Cc1cc(/C=N/n2cnnc2)c(C)n1-c1ccc(OCc2ccccc2F)cc1	-20.5%	?	?
c1ccc(CCSc2ncnc3nc[nH]c23)cc1	-0.2%	12.6µM*	-25.1%
C=CCNc1nnc(Sc2ncccc2[N+](=O)[O-])s1	10µM*	-17.5%	?
N/N=C/C(=N\Nc1ccc(Cl)cc1)C(=O)c1ccncc1	?	22.4µM*	-20.3%
CCCOc1ccc(-c2nc(SCc3ccccc3)[nH]c(=O)c2C#N)cc1OC	-12.9%	-3.7%	-1.1%
CN1CCN(c2ccccc2NC(=O)c2ccc(-c3ccc(Cl)c(Cl)c3)o2)CC1	-13.6%	2.0%	-6.8%
SMILES	VACV mCherry inh	HCV inhibitor	VACV Venus inh
COc1ccc2nc(NC(=O)C3CCCN(S(=O)(=O)c4c(C)noc4C)C3)sc2c1 (stereo not given)	-0.2%	?	-8.5%
CC1=C(c2ccc(C)c(C)c2)S(=O)(=O)N=C1N1CCC(C(=O)NC(C)c2ccccc2)CC1 (stereo not given)	-17.5%	nt	-22.1%
Cn1c(SCc2cccc([N+](=O)[O-])c2)nc2ccccc2c1=O	?	-25.1%	?
Cc1ccc(-n2ncc(C(=O)NCCCN3CCN(c4cccc(Cl)c4)CC3)c2-n2cccc2)cc1	-27.5%	nt	-29.7%
COc1cc2ccccc2cc1C(=O)N1CCN(c2nc3c(F)cc(F)cc3s2)CC1	-8.7%	nt	-2.9%
Cn1c(=O)c2c(nc(NCc3ccco3)n2C)n(C)c1=O	i	1.7%	-5.5%
CCOc1ccc2nc(NC(=O)C3CCCN(S(=O)(=O)c4c(C)noc4C)C3)sc2c1 (stereo not given)	?	11.2µM*	?
N#Cc1c(N)n(C2OC(CO)C(O)C2O)c2ncnc(N)c12 (stereo not given)	?	?	1µM*
Cc1ccc(CSc2nc3ccccc3c(=O)n2C)cc1	-17.0%	?	-11.5%
Cc1ccc(C)c(N2CCN(C(=O)CN3CCSc4ccc(S(=O)(=O)N(C)C)cc43)CC2)c1	-18.6%	nt	-12.0%
CCOc1ccc(C(C)=O)cc1CSC(=N)N	-3.0%	-30.0%	-3.4%
CCOc1ccccc1NC(=O)C(NS(=O)(=O)c1ccc2c(c1)CCC(=O)N2)c1ccccc1 (stereo not given)	-11.5%	nt	-11.6%
Cc1[nH]c2ccccc2c1/C=N/NC(N)=S	?	-11.2%	?
Cc1ccc(C(=O)Nc2ccc(S(=O)(=O)N3CCCC3)cc2)o1	-8.7%	-3.3%	-7.6%
Cc1ccc2c(c1)C1CN(C)CCC1N2C(=O)Nc1ccc(Cl)cc1 (stereo not given)	-14.6%	-28.1%	-13.9%
O=C(c1ccc(Cl)cc1)N(Cc1ccco1)Cc1ccco1	5.3%	nt	-0.5%
Cc1ccc2c(c1)C1C[N+](C)(CC(=O)c3ccc(Cl)cc3Cl)CCC1N2C(=O)c1ccc(F)cc1 (stereo not given)	nt	12.6µM*	nt
CCOc1ccc2nc(N3CCCC(C(=O)NCCc4ccc(OC)cc4OC)C3)sc2c1 (stereo not given)	-11.5%	nt	-5.2%
O=C(Nc1ccc(S(=O)(=O)N2CCOCC2)cc1)c1cccs1	-15.9%	5.4%	-4.5%
Cc1cccc(C(=O)OC(C)CN2C(C)CCCC2C)c1 (stereo not given)	-2.7%	10.0%	-11.9%
Cn1c(=O)c(C(=O)CCl)c(N)n(Cc2ccccc2)c1=O	?	?	12.6µM*
O=C(Nc1ccc(Cl)cc1)C(NS(=O)(=O)c1cccs1)c1ccccc1 (stereo not given)	-2.4%	nt	-1.4%
Cc1ccccc1C1(CC(=O)N2CCCC(C)C2)CC(=O)N(Cc2cccnc2)C1=O (stereo not given)	-10.8%	nt	3.1%
O=C(Nc1cccc(C(F)(F)F)c1)c1cc2nc(-c3ccc4c(c3)OCO4)cc(C(F)(F)F)n2n1	-2.7%	nt	7.2%
O=C(COC(=O)c1ccc([N+](=O)[O-])o1)Nc1ccc(N2CCOCC2)cc1	nt	3.3%	nt
SMILES	VACV mCherry inh	HCV inhibitor	VACV Venus inh
Cc1cc(C)c(NS(=O)(=O)c2ccc(-c3cnc(C4CC4)o3)cc2)c(C)c1	-28.9%	nt	-29.7%
O=C(Nc1ccc(N2CCOCC2)cc1)c1ccc([N+](=O)[O-])o1	11.2µM*	?	?
Cc1ccc(C(=O)N/N=C\c2ccc[nH]2)cc1[N+](=O)[O-]	-28.9%	4.47µM*	-17.7%
CCN(CC)CCCNc1ccc(-c2nnc(-c3ccc(OCC(C)C)cc3)o2)cn1	-19.4%	8.91µM*	-8.0%
CCn1c(C)c(C)c2cc(C(=O)NCCCN3CCCCC3)ccc21	?	?	-19.1%
COCCNc1nc2c(c(=O)n(C)c(=O)n2C)n1CCCc1ccccc1	i	nt	-21.5%
O=S(=O)(c1cccc(-c2nnc(SCc3nc4ccccc4s3)o2)c1)N1CCOCC1	12.6µM*	?	?
CCOc1ccc(OCC)c(Nc2nc3ccc(C(=O)c4ccccc4)cc3n3cnnc23)c1	-14.5%	nt	-3.5%

High-throughput results: PubChem BioAssay, National Center for Advancing Translational Sciences (NCATS)
